ELG1 DNA repair = blocks ELG1-dependent DNA repair in HEK293T cells | 330,000 tested, 2.3% active | HEK293T ELG1-luciferase reporter, luminescence, 16 h; DNA damage induced by 5-fluorouridine | AID 504467 | Potency, µM (highest dose often 46.1 µM), for the others: top-dose activity change, negative = inhibition, actives largely listed as inhibitors; note: potency is the fitted concentration of half-maximal effect; nearly all actives have a fitted effect of over 55% in size
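DMSO vehicle served as the neutral condition. Each well held 2,000 cells given 5-fluorouridine plus compound; after 16 hr at 37 °C/5% CO2, ONE-Glo was added and luciferase measured 30 min later.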
DT40 TDP1 no CPT = qHTS for Inhibitors of human tyrosyl-DNA phosphodiesterase 1 (TDP1): qHTS in cells in absence of CPT; Potency, µM (series often up to 46.2 µM), without a hit: top-dose activity change, negative = growth inhibition, hits mostly inhibitors; DT40 Tdp1-/- hTDP1 cells, no CPT, ATP luminescence, 48 h; 420,000 tested, 15% active; note: potency is the fitted concentration of half-maximal effect; nearly all actives have a fitted effect of over 55% in size
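Growth of hTDP1-complemented DT40 Tdp1-knockout cells is measured by ATP luminescence after at least 48 hr compound exposure at 37 °C, with DMSO substituting for the 20 nM CPT used in the parallel screen.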
HT1080-NT tox = kills 2HG-producing HT-1080-NT fibrosarcoma cells; HT-1080-NT fibrosarcoma viability, CellTiter-Glo ATP luminescence, 48 h; Potency, µM (titrated, usually from 46.1 µM), inactives show top-dose activity, negative = less viability, most hits filed as cytotoxic; 360,000 tested, 1.6% active; AID 686970;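 note: NT is the 2HG producing partner of a matched IDH1 knockdown line; potency is the fitted concentration of half-maximal effect; 0% = DMSO-treated cells and -100% = media-only wells without cells; nearly all actives have a fitted effect of over 55% in size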
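A 48-hour cytotoxicity screen used HT-1080-NT cells plated 2 hours before compound delivery. ATP-based CellTiter-Glo luminescence measured viability, normalized to DMSO and no-cell controls.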
HT1080 IDH1KD tx = HT-1080 IDH1 knockdown cell toxicity (counter line) | HT-1080 IDH1 knockdown viability, ATP luminescence, 48 h | Potency, µM (series often up to 46.1 µM), for inactives: at the top dose activity, negative = toxicity, usual class: cytotoxic | 360,000 tested, 2% active;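 note: potency is the fitted concentration of half-maximal effect; 0% = DMSO wells and -100% = cell-free medium wells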
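% activity derives from luminescence (CellTiter-Glo), normalised to DMSO and no-cell wells. HT-1080-IDH1KD cells, 750/well, had 48 h compound exposure at 37 °C.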
TDP1 cell CPT = growth inhibition of DT40 Tdp1-/-;hTDP1 cells with camptothecin (screen for TDP1 inhibitors); chicken DT40 Tdp1-/-;hTDP1 cells + 20 nM CPT, ATP luminescence, 48 h; AID 686979; Potency, µM (series often up to 46.2 µM), without a hit: at the top dose activity change, negative = growth inhibition, actives largely listed as inhibitors; 420,000 tested, 12% active; note: potency is the fitted concentration of half-maximal effect; nearly all actives have a fitted effect of over 55% in size
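Chicken DT40 Tdp1-/- cells stably complemented with human TDP1 were seeded at 400 cells/well in medium containing 20 nM camptothecin, exposed to pin-transferred compounds, and grown at 37 °C for at least 48 hr. Viability was read as ATP luminescence.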
IL-1B inflam inh = inhibitors of inflammasome signaling (IL-1 beta secretion); THP-1 LPS/ATP IL-1B secretion, AlphaLISA, 16 h; stronger effect = lower value; activity change, % at 57.5 µM; 360,000 tested, 4.7% active; AID 743279; in the data active = activity change below about -50%; inconclusive = mostly about -30% to -49%
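Secreted IL-1B measured by AlphaLISA bead assay after 16 h compound exposure of THP-1 cells; compounds (final up to 57.5 uM) added 1 h before LPS (250 ng/mL) and ATP (1.25 mM) stimulation; lower signal means less secretion.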
Numbers without * were called inactive; ? = inconclusive; . = not tested or not shown; [ ] = another dose, or the depositor's remark. Compounds with a hit are over-represented: about 19% of the library has one in this group of screens. Unless noted, calls come from the whole dose curve; as a rule, active = well fitted curve in the direction sought with a large enough effect; inconclusive = small, poorly fitted or top-dose-only effect, or another doubt; inactive = no such curve, though single readings can be large; an effect the other way counts as inactive or inconclusive. Unless noted, % is set by controls: 0 for no effect and ±100 for the full control effect.

SMILES | ELG1 DNA repair | DT40 TDP1 no CPT | HT1080-NT tox | HT1080 IDH1KD tx | TDP1 cell CPT | IL-1B inflam inh
CCOC(=O)c1ccc(NC(=O)Cn2nnc3ccccc32)cc1 | ? | 10.3µM* | 0.4% | -5.4% | 23.1µM* | 14.6
O=C1c2ccccc2C(Nc2ccc(S(=O)(=O)N3CCCCC3)cc2)N1c1ccccn1 (stereo not drawn) | ? | 20.6µM* | 1.6% | -0.9% | ? | ?
CC(C)C[C@@H]1NC(=O)[C@H](CCCN)NC(=O)[C@H](C(C)C)NC(=O)[C@@H]2CCCN2C(=O)[C@@H](Cc2ccccc2)NC(=O)[C@H](CC(C)C)NC(=O)[C@H](CCCN)NC(=O)[C@H](C(C)C)NC(=O)[C@@H]2CCCN2C(=O)[C@@H](Cc2ccccc2)NC1=O | . | 0.146µM* | . | . | 0.411µM* | .
CC(C)(C)c1ccc(S(=O)(=O)NCC(=O)Nc2sc3c(c2C(N)=O)CCCC3)cc1 | ? | ? | -0.7% | -1.2% | 0.6% | 2.0
CCc1ccc(NC(=O)C(C)OC(=O)Cn2[nH]c(=O)c3ccccc3c2=O)cc1 (stereo not drawn) | . | -6.7% | -0.9% | 5.3% | -26.2% | 48.0
CCc1ccccc1NC(=O)COc1ccc2c(=O)c(Oc3cc(C)ccc3C)coc2c1 | ? | 23.1µM* | -2.8% | -9.8% | 18.4µM* | 5.3
O=C(/C=C/c1cccc([N+](=O)[O-])c1)c1ccc([N+](=O)[O-])o1 | . | 0.164µM* | 5.8µM* | 5.8µM* | 0.164µM* | -51.7*
COc1cc(CNc2ccc3[nH]c(=O)[nH]c3c2)cc(Cl)c1OCc1ccccc1F | . | 8.2µM* | . | . | 11.6µM* | .
O=C(c1ccco1)N1CCN(C(=O)C(Sc2ccccc2)c2ccccc2)CC1 (stereo not drawn) | ? | ? | -17.4% | -13.9% | 16.4µM* | -3.4
COc1cccc(CNC(=O)C2CCCN(S(=O)(=O)c3ccc4c(c3)C(C)(C)C(=O)N4C)C2)c1 (stereo not drawn) | ? | ? | 4.6% | -0.6% | 14.6µM* | -3.4
OCCCNc1cc(-c2ccnc(Nc3cccc(Cl)c3)n2)ccn1 | 0.58µM* | 0.164µM* | -44.9% | ? | 0.146µM* | -108.3*
Cc1ccccc1NC(=O)C(=Cc1ccc(C(=O)O)cc1)C(=O)Nc1ccccc1C | 11.6µM* | 8.2µM* | 6.51µM* | 4.61µM* | 9.2µM* | -106.1*
COc1ccccc1OCCNC(=O)CN1C(=O)NC2(CCCC2)C1=O | 7.2% | -7.5% | 16.9% | 17.1% | -2.9% | 16.1
CC(=O)N1CCCc2cc(S(=O)(=O)NCCC3=CCCCC3)ccc21 | -2.5% | 11.2µM* | -9.1% | ? | 10µM* | 23.1
Cn1c(=S)oc2ccccc21 | -13.1% | -5.2% | 14.5% | 10.2% | 24.4% | 3.3
CC1=C(C(=O)N(C(C)C)C(C)C)CC(CC(=O)NCCN2CCOCC2)C(=O)N1CCC1=CCCCC1 (stereo not drawn) | . | -28.1% | 7.5% | 6.6% | -14.2% | -15.9
O=C(CN1C2CCCC1CC(NC(=O)c1ccccc1)C2)Nc1ccccc1C(F)(F)F (stereo not drawn) | ? | 16.4µM* | -2.9% | 3.4% | ? | -28.3
COc1cc(C(=O)NCC(c2cccs2)N2CCOCC2)cc(OC)c1OC (stereo not drawn) | ? | -25.9% | -1.6% | 9.1% | -9.7% | 9.2
CC(C)=CCC/C(C)=C/CNC(=O)C[C@H]1C[C@H](C(=O)N2CCCCC2)[C@@]2(CCc3ccccc3)c3[nH]c4ccc(Cl)cc4c3CCN2C1=O | 5.6% | -4.2% | 7.4% | 6.1% | -7.4% | -3.6
COc1cccc(CNc2sc3c(c2C(=O)Nc2ccc(OC)cc2OC)CCC3)c1 | . | 20.6µM* | . | . | 13µM* | .
CC(=O)c1cccc(Nc2nc(-c3ccccc3Cl)nc3ccccc23)c1 | . | 10.3µM* | . | . | 14.6µM* | .
Cc1nn(-c2ccccc2)c(Cl)c1/C=N/NC(=O)c1[nH]ncc1Br | ? | ? | -21.9% | -11.7% | ? | -21.2
CCNC(=O)Nc1ccc2c(c1)c(=O)n(C)n2Cc1ccc(Cl)cc1 | . | -17.7% | 29.6% | 22.1% | -21.9% | 13.5
O=C(COc1ccccc1)Nc1sc2c(c1C(=O)Nc1ccccc1)CCCCC2 | . | 0.461µM* | . | . | ? | .
COc1ccc(CNC(=O)CC[C@H]2O[C@@H](n3cc(C)c(=O)[nH]c3=O)C[C@@H]2O)cc1 | . | 18.7% | 20.7% | 20.5% | -0.8% | -7.5
SMILES | ELG1 DNA repair | DT40 TDP1 no CPT | HT1080-NT tox | HT1080 IDH1KD tx | TDP1 cell CPT | IL-1B inflam inh
O=C(O)c1cc2cc(Cc3cccnc3)ccc2o1 | . | -1.8% | . | . | -2.7% | .
CCOC(=O)C1CCCN(CC(=O)c2c[nH]c3ccc(C)cc23)C1 (stereo not drawn) | 2.5% | ? | -4.6% | -5.6% | ? | 22.1
Clc1cc2nc[nH]c2cc1Cl | 20.3% | -16.9% | -16.7% | -13.2% | 2.4% | 17.5
Cc1cc(=O)oc2ccc(OCC(=O)NCc3ccco3)cc12 | ? | -1.4% | 10.6% | 0.0% | -0.2% | -29.9
CC1CCN(C(=O)c2ncn(Cc3ccccc3)c2C(=O)N2CCC(C)CC2)CC1 | 3.4% | ? | -0.8% | -2.9% | -23.3% | 5.7
CC(=O)c1cc2c(cc1NC(=O)CSc1nc3ccc(C)cc3[nH]1)OCO2 | ? | ? | -23.7% | -25.5% | -10.3% | -74.2*
CCOc1ccc(CCN2C(=S)N([C@@H](Cc3ccc(O)cc3)CN3CCC[C@@H]3CN3C(=S)NC[C@@H]3CC(C)C)C[C@@H]2CC(C)C)cc1 | . | 20.6µM* | -16.9% | -22.5% | 16.4µM* | -59.0*
Cc1nc(SCC(=O)NCc2ccco2)c2c3c(sc2n1)CCCC3 | ? | ? | -6.8% | ? | ? | -8.6
COc1ccc(S(=O)(=O)N2CCN(c3cc(-c4ccccc4)nc4ncnn34)CC2)cc1 | 20.6µM* | 16.4µM* | -6.7% | ? | 20.6µM* | -68.7*
Cc1cc(O)c(C(=O)/C=C/c2ccccc2)c(=O)o1 | -10.1% | ? | -4.1% | -15.2% | ? | -5.0
Cc1cc2c(cc(C(=O)OC(C(=O)NCc3ccco3)C(C)C)n2C)o1 (stereo not drawn) | 23.1µM* | 18.4µM* | -24.2% | -14.5% | 25.9µM* | 0.0
COc1cccc(CNC(=O)C2CCCN2S(=O)(=O)c2ccc3c(c2)C(C)(C)C(=O)N3C)c1 (stereo not drawn) | 1.1% | -17.2% | -0.7% | 4.1% | -14.8% | 0.0
CCOC(=O)C1=C(N)Oc2cc(O)ccc2C1c1ccc(Br)cc1 (stereo not drawn) | 28.5% | -14.3% | -19.9% | -0.4% | -27.5% | 27.4
CSc1ccc(C(=O)C2CCCN(Cc3ccc(N4CCNC4=O)cc3)C2)cc1 (stereo not drawn) | 5.5% | ? | -2.8% | -29.5% | 6.4% | -97.4*
CN(C(=O)C1Cc2c(-c3ccc(Cl)cc3)ccnc2O1)c1ccccc1 (stereo not drawn) | . | ? | -20.4% | -1.2% | ? | -3.8
CNS(=O)(=O)c1cc2c3c(cccc3c1)C(=O)NC2=O | ? | 23.1µM* | -2.2% | -7.7% | 18.4µM* | -9.7
CC1CCc2sc3ncn4nc(C(=O)NCc5ccco5)nc4c3c2C1 (stereo not drawn) | -5.2% | ? | 12.1% | 23.1% | ? | 6.0
Cc1ccc(S(=O)(=O)CCC(=O)N2CCN(c3ccccc3F)CC2)cc1 | 2.4% | 13.9% | 18.1% | 22.1% | -1.2% | 20.4
CC1=C(C(=O)N(C)C)CC(CC(=O)NC2CC2)C(=O)N1CCC1=CCCCC1 (stereo not drawn) | . | -18.2% | 3.6% | 0.1% | -12.4% | 10.6
CC(OC(=O)C1=NNC(=O)CC1)C(=O)Nc1ncc(Cl)cc1Cl (stereo not drawn) | 0.0% | -7.0% | -3.4% | 0.6% | -8.9% | 22.2
CC(=O)NC1=NN(C(C)=O)C(c2ccc(F)cc2)S1 (stereo not drawn) | ? | -32.9% | 10.4% | 5.1% | 2.59µM* | 41.6

Source: PubChem
